HCV inh: qHTS Assay for Inhibitors of Hepatitis C Virus (HCV). Huh7.5.1 HCVcc-Cre infection, luciferase reporter, 44 h. Potency, µM (doses to about 41.8 µM), inactives show at the top dose activity change, negative = inhibition, most hits filed as inhibitors. actives 3.4% (n = 340,000). AID 651820, 2012; active means well fitted inhibition curve with a large enough effect; inconclusive means small, poorly fitted or top-dose-only effect, or another doubt; inactive means no such curve, though single readings can be large or run the other way; further: potency means the concentration at half of the fitted maximal effect
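After 44 h co-culture of compound, cells and HCVcc-Cre (~0.5 moi), substrate is added for 15 min at room temperature and luciferase measured over 15 sec. Cells were seeded at 1,000/well and pre-cultured 4 h.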
MARV entry inh: qHTS for inhibitors of binding or entry into cells for Marburg Virus; AID 540276, 2011; Marburg virus pseudotyped entry inhibition, cell reporter; Potency, µM (titrated, usually from 37.8 µM), inactives show at the top dose activity change, negative = inhibition, actives largely listed as inhibitors; actives 1.8% (n = 300,000); calls by dose curve; tested in HEK293 cells; further: potency means the concentration at half of the fitted maximal effect
Vaccinia mCherry: qHTS for Stage-Specific Inhibitors of Vaccinia Orthopoxvirus: mCherry Reporter Primary qHTS | Vaccinia virus mCherry reporter infection, fluorescence | Potency, µM (series often up to 36.5 µM), for the others: top-dose activity change, negative = inhibition, actives largely listed as inhibitors | actives 0.63% (n = 310,000); calls by dose curve; tested in A549 cells; further: potency means the concentration at half of the fitted maximal effect; nearly all actives have a fitted effect of over 35% in size
HCMV inh: qHTS Assay for inhibitors of the human cytomegalovirus (HCMV); actives 4.5% (n = 410,000); activity change, negative = inhibition, % at 57.5 µM; HFF cells, HCMV-luciferase reporter, 72 h; hits give low values; in the data active means activity change below about -60%; inconclusive means no clear call, values can overlap the other calls; inactive means above about -39%
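Two compound doses tested in HFFs infected with HCMV-luciferase, MOI 1 PFU/cell, 72 h at 37C. Lysate luminescence read with OneGlo; data normalized against buffer-only and 10uM Salinomycin inhibitor controls.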
VACV Venus inh: qHTS for Stage-Specific Inhibitors of Vaccinia Orthopoxvirus: Venus Reporter Primary qHTS | Vaccinia virus Venus reporter expression, fluorescence | Potency, µM (highest dose often 36.5 µM), inactives show at the top dose activity change, negative = inhibition, hits mostly inhibitors | actives 0.46% (n = 330,000); calls by dose curve; tested in A549 cells; further: potency means the concentration at half of the fitted maximal effect; nearly all actives have a fitted effect of over 30% in size
LASV entry inh: qHTS for Inhibitors of binding or entry into cells for Lassa Virus; Lassa virus pseudotype entry inhibition, cell reporter; Potency, µM (series often up to 37.9 µM), without a hit: top-dose activity change, negative = inhibition, most hits filed as inhibitors; actives 1.2% (n = 300,000); AID 540256, 2011; calls by dose curve; tested in HEK293 cells; further: potency means the concentration at half of the fitted maximal effect; nearly all actives have a fitted effect of over 50% in size
* hit, by the source's call; i = inactive; u = inconclusive; x = no result shown; [ ] = another dose, or the depositor's remark. Compounds with a hit are over-represented: about 7.8% of the library has one in this group of screens. On the % scale 0 is the no-effect control and ±100 the full control effect.

SMILES	HCV inh	MARV entry inh	Vaccinia mCherry	HCMV inh	VACV Venus inh	LASV entry inh
Cc1ccccc1N/C(SCc1cccc(Br)c1)=C(/C#N)C(N)=O	-25.3%	16.9%	i	-68.5*	-7.8%	-20.8%
Cc1c(CCOC(=O)c2ccc(Cl)cc2Cl)sc[n+]1CC(=O)c1ccc(Br)cc1	14.1µM*	x	x	0.0	x	x
O=C(Nc1ccc(C(F)(F)F)cc1)N[C@H]1CC[C@@]23CCCN2C(=O)CCC[C@H]3C1Cc1ccccc1 (stereo partly drawn)	x	x	x	-22.6	x	x
C[C@H]1CN([C@@H](C)CO)C(=O)c2cc(NC(=O)Cc3ccccc3)ccc2O[C@H]1CN(C)Cc1ccccc1	6.2%	x	-14.4%	u	-20.4%	x
COC1C=CC23c4cc5c(cc4CN(CC2O)C3C1)OCO5 (stereo not drawn)	x	x	1.26µM*	x	1.78µM*	x
COc1ccc(CCN2C(=O)c3[nH]nc(-c4ccccc4O)c3C2c2cccc(O)c2)cc1OC (stereo not drawn)	u	6.6%	u	90.1	-27.6%	u
COC(=O)C1=C(C)[C@@H](O)[C@@H](C)[C@](C)(c2cc(OC)c(C)c(OC)c2COc2ccccc2)O1	x	5.9%[14.2 µM]	x	x	x	3.5%[14.3 µM]
CNCCc1c[nH]c2ccc(O)cc12	3.16µM*	u	i	-8.5	-7.0%	7.5%
Cc1nc(-c2ccncc2)sc1C(=O)Nc1ccc(Br)cc1	-6.6%	u	-6.3%	-72.0*	-1.8%	2.6%[46.1 µM]
CCOc1ccc(NC(=O)CSc2nnc3scc(-c4ccc(Cl)cc4)n23)cc1	x	6.7%[46.1 µM]	-9.7%	-28.1	6.8%	-21.0%[46.1 µM]
CC(=O)Nc1ccc(C(=O)CSc2nc3ccccc3n2CC(=O)N2CCCC2)cc1	4.0%	0.7%	x	-28.6	x	9.5%
CN(c1ccc(NC(=O)Nc2ccc(OC(F)(F)F)cc2)cc1)c1ccnc(Nc2cccc(S(N)(=O)=O)c2)n1	x	x	x	x	x	25µM*
CCCCN(C)CCNC(=O)c1nn(-c2ccc(OC)c(Cl)c2)c(=O)c2c1c1ccccc1n2C	x	3.3%[46.1 µM]	u	10.7	-29.6%	u
Cc1ccc(-c2cc(-c3ccccc3)cc(-c3ccccc3)[n+]2-c2ccccc2)cc1	6.31µM*	x	8.91µM*	-99.0*	10µM*	x
COCCSc1ccccc1C(=O)Nc1ccc([N+](=O)[O-])cc1OC	u	x	x	80.4	x	x
CN(C)C(=O)Oc1ccc2c(c1)O/C(=C\c1cccc([N+](=O)[O-])c1)C2=O	8.0%	x	x	19.7	x	x
Cc1ccc(C(C)C)c(OCCNCc2ccccc2)c1	-4.3%	x	x	-8.6	x	x
COc1ccc(S(=O)(=O)N2CCC(Oc3ccc(-n4cnnn4)cc3)CC2)cc1OC	x	-17.9%[46.1 µM]	-15.7%	-63.6*	-21.9%	-2.0%[46.1 µM]
CCOc1ncccc1C(=O)N(C)CC(=O)Nc1ccc(C)cc1	-11.2%	10.5%	-27.0%	4.7	-12.2%	-2.8%
O=C1CCC[C@@H]2CC(N(Cc3cc4ccccc4s3)c3ccccc3)C[C@@H]3CCN1[C@H]23 (stereo partly drawn)	x	x	i	x	-10.6%	x
O=C1S/C(=C\c2ccc(N3CCOCC3)o2)C(=O)N1c1ccccc1	31.6µM*	u	9.7%	44.7	45.8%	18.0%
CCOc1ccccc1Nc1ccnc2cc(Cl)ccc12	u	u	i	u	u	10µM*
O=C(CNC(=O)c1ccccc1)OCc1cc(=O)n2nc(C3CC3)sc2n1	x	x	8.4%	0.1	0.9%	5.9%[46.1 µM]
O=C(O)c1cccc(COc2ccccc2Cl)c1	13.3%	0.411µM*	x	u	x	0.517µM*
CCC[C@H](/C=C/C(=O)OC(C)(C)C)NC(=O)C(F)(F)F	x	x	x	17.3	x	x
SMILES	HCV inh	MARV entry inh	Vaccinia mCherry	HCMV inh	VACV Venus inh	LASV entry inh
Cc1cc(C(=O)NNc2ccc(Cl)cc2)no1	-5.0%	4.47µM*	-23.3%	-34.9	-9.9%	-8.4%[46.1 µM]
CC(OC(=O)c1ccc(-c2ccc(O)cc2)cc1)C(=O)NC1CCCCC1C (stereo not drawn)	12.6µM*	u	-23.9%	2.6	-16.0%	-15.3%
Nc1ccc(N2CCN(CCCCN3C(=O)C4CCCN4C3=O)CC2)cc1 (stereo not drawn)	-37.4%	3.16µM*	i	-10.7	-11.4%	14.5%
CCOC(=O)C1CCN(C(=O)c2ccc3c(c2)OCCO3)CC1	10.4%	x	x	0.0	x	x
O/N=C(\c1ccccn1)C1CC1c1ccccc1 (stereo not drawn)	2.6%	5.5%[46.1 µM]	u	-79.4*	2.6%	u
Cc1nnc(SCC(=O)c2c(N)n(Cc3ccccc3)c(=O)n(C)c2=O)n1C	12.7%	2.2%[46.1 µM]	-17.5%	-33.1	-4.6%	-9.3%[46.1 µM]
CCSc1nnc(NC(=O)CSc2nc3c(c(=O)n2C)SC(C)C3)s1 (stereo not drawn)	u	-18.7%	-9.6%	-85.5*	-8.3%	13.6%
O=C(Nc1ccc(N2CCN(c3ccc(C(F)(F)F)cn3)CC2)nc1)c1cccs1	9.3%	-9.1%[46.1 µM]	-6.0%[7.34 µM]	u	-10.2%[7.34 µM]	-22.4%
O=c1[nH]c(SCc2ccccc2[N+](=O)[O-])nc2nc[nH]c12	-12.6%	x	i	u	-12.1%	x
CC(C)(C)C(=O)OCCNc1nc(-c2cccs2)nc2ccccc12	x	x	-23.7%	x	-21.8%	x
CN(CC(O)COc1ccccc1F)C1CCCCC1 (stereo not drawn)	1.6%	u	-2.0%	10.9	-13.3%	4.5%[46.1 µM]
CCN1CCCC(C2NC3CCCCC3S2)C1 (stereo not drawn)	x	0.5%	x	x	x	x
O=[N+]([O-])c1ccc(N/N=C/c2ccc[nH]2)cc1	1µM*	u	5.01µM*	u	u	u
COc1cc2c(c(OC)c1OC)-c1ccc(O)cc1C(NC(C)=O)CC2 (stereo not drawn)	6.4%	u	i	-94.9*	u	u
CCC(CC)N=C1NS(=O)(=O)c2cc([N+](=O)[O-])ccc21	-26.4%	-9.2%[46.1 µM]	12.6µM*	-9.6	u	2.0%[46.1 µM]
COCCCn1c(SCC(=O)Nc2ccc(OC)cc2)nc2c(sc3ccccc32)c1=O	x	x	-5.8%	u	1.6%	-26.8%[46.1 µM]
c1ccc(-c2csc3ncnc(NCc4ccccn4)c23)cc1	10µM*	x	x	-89.4*	x	x
Cc1ccc(OCC(=O)c2cc(C)n(-c3ccccc3)c2C)c([N+](=O)[O-])n1	u	u	-11.9%	-98.6*	-7.9%	u
COc1cccc(NC(=O)N2CCN(c3nc(-c4cccc(OC)c4)cs3)CC2)c1	11.2µM*	x	x	-71.1*	x	x
COc1cc(NC(=O)c2ccc(-c3cccc(F)c3)o2)ccc1NC(=O)c1ccccc1Cl	7.08µM*	x	-29.1%	10.8	-26.4%	x

Screens deposited in PubChem by National Center for Advancing Translational Sciences (NCATS).
